This is part of a sample that, as a whole, favours compounds with a hit. Of some 79,000 tested, about 15% had one in any assay. The source made the active and inactive calls. No stated cut-off is given here; in the data, active means growth inhibition above about 70%; inactive means the rest.
How the values were obtained:
[1] = NCI Yeast Anticancer Drug Screen. Data for the rad52 strain (AID 147);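 further: 0% = growth of vehicle-treated control cultures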; details: S. cerevisiae rad52 mutant growth inhibition, active compounds read high
Outline: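 Yeast strain carrying a DNA damage repair alteration was exposed to test compounds. Growth inhibition was measured relative to vehicle-treated controls.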

[2] = NCI Yeast Anticancer Drug Screen. Data for the wt1 strain (AID 149);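 further: 0% = growth of vehicle-treated wt1 cultures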; details: S. cerevisiae wt1 strain (SPY 50644) growth inhibition, active compounds read high
Outline: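 wt1 strain grown with compound or vehicle; inhibition taken from the growth difference.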

[3] = NCI Yeast Anticancer Drug Screen. Data for the rad50EPP+ strain (AID 151);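 further: 0% = growth of vehicle-treated control cultures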; details: S. cerevisiae rad50 mutant strain, active compounds read high
Outline: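 Yeast strain carrying rad50 alteration (rad50EPP+) exposed to compounds; growth inhibition measured relative to vehicle-treated controls.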

[4] = NCI Yeast Anticancer Drug Screen. Data for the mgt1 strain (AID 153); details: S. cerevisiae mgt1 mutant growth inhibition, active compounds read high
Outline: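 Yeast mgt1 strain (DNA repair/cell-cycle alteration panel) exposed to compounds; growth inhibition measured relative to vehicle-treated controls.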

[5] = NCI Yeast Anticancer Drug Screen. Data for the rad50 strain (AID 155);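 further: 0% = growth of vehicle-only cultures of the same strain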; details: S. cerevisiae rad50 strain growth inhibition, active compounds read high
Outline: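 DNA repair mutant yeast, compound exposure, growth read-out; inhibition is taken relative to vehicle.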

[6] = NCI Yeast Anticancer Drug Screen. Data for the mec2-1 strain (AID 157); details: S. cerevisiae mec2-1 strain, active compounds read high
Outline: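 mec2-1 yeast strain, carrying an alteration in DNA damage repair or cell cycle control, was exposed to compounds; growth inhibition was measured relative to vehicle-treated controls.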

[7] = NCI Yeast Anticancer Drug Screen. Data for the rad14 strain (AID 159);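 further: 0% = growth of vehicle-treated control cultures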; details: S. cerevisiae rad14 strain growth inhibition, active compounds read high
Outline: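 DNA repair-defective yeast, compound-exposed; % growth inhibition derived by comparison with vehicle-treated controls.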

[8] = NCI Yeast Anticancer Drug Screen. Data for the sgs1 mgt1 strain (AID 161);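 further: 0% = growth of cultures given vehicle only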; details: S. cerevisiae sgs1 mgt1 strain, active compounds read high
Outline: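 Percent growth inhibition was derived by comparing compound-exposed mutant yeast with vehicle-exposed cultures. The strain carries alterations in DNA damage repair.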

[9] = NCI Yeast Anticancer Drug Screen. Data for the CLN2oe strain (AID 163);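 further: 0% = growth of vehicle-only control cultures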; details: S. cerevisiae CLN2oe strain, active compounds read high
Outline: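 Yeast cells carrying a defined cell-cycle control alteration were exposed to test compounds. Growth inhibition was scored against vehicle-treated control cultures.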

[10] = NCI Yeast Anticancer Drug Screen. Data for the cln2 rad14 strain (AID 165);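 further: 0% = growth equal to vehicle treated cultures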; details: S. cerevisiae cln2 rad14 strain, active compounds read high
Outline: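 Yeast carrying cln2 and rad14 alterations (cell cycle control and DNA damage repair) were exposed to compounds. Growth inhibition was measured against vehicle-treated controls.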

[11] = NCI Yeast Anticancer Drug Screen. Data for the bub3 strain (AID 167); details: S. cerevisiae bub3 mutant strain, active compounds read high
Outline: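 In this screen, a yeast mutant lacking normal mitotic checkpoint function is challenged with compound. Relative growth versus vehicle gives the inhibition value.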

[12] = NCI Yeast Anticancer Drug Screen. Data for the wt2 strain (AID 169);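 further: 0% = growth of vehicle-treated yeast cultures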; details: S. cerevisiae wt2 strain growth inhibition, active compounds read high
Outline: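 Yeast cells were exposed to test compounds, and growth inhibition was measured relative to vehicle-treated controls.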

[13] = NCI Yeast Anticancer Drug Screen. Data for the mlh1 strain (AID 171);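 further: 0% = growth of vehicle-treated control cultures of the same strain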; details: S. cerevisiae mlh1 strain growth inhibition, active compounds read high
Outline: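 Yeast carrying a defined genetic alteration in DNA damage repair or cell cycle control were exposed to test compounds. Growth inhibition was measured relative to vehicle-treated controls.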

[14] = NCI Yeast Anticancer Drug Screen. Data for the sgs1 strain (AID 173);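 further: 0% = growth of vehicle-only control cultures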; details: S. cerevisiae sgs1 mutant, active compounds read high
Outline: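 Yeast mutant strains carrying defined defects in DNA damage repair or cell cycle control were exposed to test compounds. Growth inhibition was scored against vehicle-treated controls.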

[15] = NCI Yeast Anticancer Drug Screen. Data for the mlh1 rad18 strain (AID 175); details: S. cerevisiae mlh1 rad18 strain growth inhibition, active compounds read high
Outline: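 Growth inhibition of the yeast strain was measured after compound exposure and expressed relative to vehicle-treated controls. The strain carries defined defects in DNA damage repair.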

[16] = NCI Yeast Anticancer Drug Screen. Data for the rad18 strain (AID 177); details: S. cerevisiae rad18 mutant growth inhibition, active compounds read high
Outline: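 Yeast carrying a defined DNA damage repair alteration were exposed to compounds. Growth inhibition was expressed relative to vehicle-treated controls.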

[17] = at 5.0 µM (retest, dose inferred, filed as 0.5)
[18] = at 50.0 µM (retest, dose inferred, filed as 5.0)

Measured: growth inhibition

COc1cc(NCCCCNCC(C)(C)C)c2ncccc2c1
active: [11]; at 50.0 µM 70.9%
inactive: [1]; at 1.2 µM -3% | [1]; at 3.7 µM 1% | [1]; at 11.0 µM 8% | [1]; at 33.0 µM 14% | [1]; at 100.0 µM 26% | [2]; at 1.2 µM -2% | [2]; at 3.7 µM 1% | [2]; at 11.0 µM 4% | [2]; at 33.0 µM 0% | [2]; at 100.0 µM 1% | [3]; at 1.2 µM -8% | [3]; at 3.7 µM -12% | [3]; at 11.0 µM -16% | [3]; at 33.0 µM -19% | [3]; at 100.0 µM -17% | [4]; at 1.2 µM 0% | [4]; at 3.7 µM 3% | [4]; at 11.0 µM 6% | [4]; at 33.0 µM 14% | [4]; at 100.0 µM 2% | [5]; at 1.2 µM -5% | [5]; at 3.7 µM 1% | [5]; [17] 11% | [5]; at 11.0 µM 6% | [5]; at 33.0 µM 10% | [5]; [18] 25% | [5]; at 50.0 µM 59.9% | [5]; at 100.0 µM 35% | [6]; at 1.2 µM -3% | [6]; at 3.7 µM -4% | [6]; [17] -3% | [6]; at 11.0 µM 0% | [6]; at 33.0 µM 2% | [6]; [18] 16% | [6]; at 50.0 µM 18% | [6]; at 100.0 µM 13% | [7]; at 1.2 µM -1% | [7]; at 3.7 µM 8% | [7]; at 11.0 µM 29% | [7]; at 33.0 µM 32% | [7]; at 100.0 µM 28% | [8]; [17] 1% | [8]; [18] 28% | [8]; at 50.0 µM 51.8% | [9]; at 1.2 µM 0% | [9]; at 3.7 µM 2% | [9]; at 11.0 µM 12% | [9]; at 33.0 µM 25% | [9]; at 100.0 µM 39% | [10]; [17] 5% | [10]; [18] 33% | [10]; at 50.0 µM 51.6% | [11]; at 1.2 µM -2% | [11]; at 3.7 µM -2% | [11]; [17] 3% | [11]; at 11.0 µM 0% | [11]; at 33.0 µM 19% | [11]; [18] 20% | [11]; at 100.0 µM 37% | [12]; at 1.2 µM -1% | [12]; at 3.7 µM -1% | [12]; at 11.0 µM 3% | [12]; at 33.0 µM 5% | [12]; at 100.0 µM 5% | [13]; at 1.2 µM -3% | [13]; at 3.7 µM -1% | [13]; at 11.0 µM 5% | [13]; at 33.0 µM 12% | [13]; at 100.0 µM 16% | [14]; at 1.2 µM -3% | [14]; at 3.7 µM -2% | [14]; at 11.0 µM 6% | [14]; at 33.0 µM 15% | [14]; at 100.0 µM 20% | [15]; [17] -1% | [15]; [18] 31% | [15]; at 50.0 µM 37.1% | [16]; at 1.2 µM -5% | [16]; at 3.7 µM 0% | [16]; at 11.0 µM 7% | [16]; at 33.0 µM 8% | [16]; at 100.0 µM 16%

O=[N+]([O-])c1ccc2nc(=S)[nH]n2c1
inactive: [1]; at 1.2 µM -3% | [1]; at 3.7 µM -2% | [1]; at 11.0 µM -2% | [1]; at 33.0 µM 10% | [1]; at 100.0 µM 65% | [2]; at 1.2 µM -3% | [2]; at 3.7 µM -2% | [2]; at 11.0 µM -7% | [2]; at 33.0 µM -8% | [2]; at 100.0 µM 41% | [3]; at 1.2 µM 0% | [3]; at 3.7 µM 6% | [3]; at 11.0 µM 20% | [3]; at 33.0 µM 46% | [4]; at 1.2 µM 0% | [4]; at 3.7 µM -4% | [4]; at 11.0 µM -4% | [4]; at 33.0 µM -8% | [4]; at 100.0 µM 1% | [5]; at 1.2 µM -4% | [5]; at 3.7 µM -1% | [5]; [17] -130% | [5]; at 11.0 µM 13% | [5]; at 33.0 µM 19% | [5]; at 50.0 µM 58.6% | [6]; at 1.2 µM 1% | [6]; at 3.7 µM -1% | [6]; [17] -42% | [6]; at 11.0 µM -5% | [6]; at 33.0 µM 0% | [6]; [18] -7% | [6]; at 50.0 µM 24.1% | [6]; at 100.0 µM 34% | [7]; at 1.2 µM 3% | [7]; at 3.7 µM -1% | [7]; at 11.0 µM 6% | [7]; at 33.0 µM 12% | [7]; at 100.0 µM 59% | [8]; [17] -58% | [8]; [18] 22% | [8]; at 50.0 µM 23.9% | [9]; at 1.2 µM -2% | [9]; at 3.7 µM -2% | [9]; at 11.0 µM -4% | [9]; at 33.0 µM -5% | [9]; at 100.0 µM 36% | [10]; [17] -59% | [10]; [18] 2% | [10]; at 50.0 µM -7.5% | [11]; at 1.2 µM -9% | [11]; at 3.7 µM -8% | [11]; [17] -71% | [11]; at 11.0 µM -5% | [11]; at 33.0 µM -5% | [11]; at 50.0 µM -6.7% | [11]; at 100.0 µM 65% | [12]; at 1.2 µM -2% | [12]; at 3.7 µM -1% | [12]; at 11.0 µM -2% | [12]; at 33.0 µM -3% | [12]; at 100.0 µM 12% | [13]; at 1.2 µM 7% | [13]; at 3.7 µM -5% | [13]; at 11.0 µM -3% | [13]; at 33.0 µM -2% | [13]; at 100.0 µM 26% | [14]; at 1.2 µM 0% | [14]; at 3.7 µM -2% | [14]; at 11.0 µM -5% | [14]; at 33.0 µM 0% | [14]; at 100.0 µM 47% | [15]; [17] -133% | [15]; at 50.0 µM 46.1% | [16]; at 1.2 µM -2% | [16]; at 3.7 µM 0% | [16]; at 11.0 µM 2% | [16]; at 33.0 µM 7% | [16]; at 100.0 µM 60%
active: [3]; at 100.0 µM 87% | [5]; [18] 94% | [5]; at 100.0 µM 98% | [11]; [18] 76% | [15]; [18] 78%

Source: PubChem BioAssay (NCI)
